Measurements reported in the supplement of paper PMC12645437, “Orthogonal IMiD-Degron Pairs Induce Selective Protein Degradation in Cells” (ACS Chemical Biology, 2025).
Over roughly 8,300 sequences, “log2 fold change of degron read counts, EGFP-low vs EGFP+ sorted cells (limma voom), compound-induced degradation” has its median near -1.1; the highest 2% begin near 3.2. This is one part of a sample in which the highest values are shown more often than they occur.

T1: CRBN, Q96SW2
T1 chain: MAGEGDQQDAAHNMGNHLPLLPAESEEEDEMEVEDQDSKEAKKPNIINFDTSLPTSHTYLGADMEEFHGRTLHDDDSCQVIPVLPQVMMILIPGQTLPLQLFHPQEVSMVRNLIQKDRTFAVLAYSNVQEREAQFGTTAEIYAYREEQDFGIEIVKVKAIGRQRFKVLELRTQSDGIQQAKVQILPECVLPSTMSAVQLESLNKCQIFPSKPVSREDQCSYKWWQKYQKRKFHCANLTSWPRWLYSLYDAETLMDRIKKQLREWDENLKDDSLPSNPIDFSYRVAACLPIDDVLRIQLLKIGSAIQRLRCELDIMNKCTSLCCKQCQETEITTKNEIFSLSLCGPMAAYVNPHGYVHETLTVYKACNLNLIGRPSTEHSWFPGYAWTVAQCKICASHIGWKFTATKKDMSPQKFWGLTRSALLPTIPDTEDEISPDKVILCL

B1: 46F_47Y_49E_50V_52G_53A_54M_55F_67L_, Q9UKT9 (peptide)
chain: FYCEVCGAMFTQKGNLLRHIKL
B2: 46F_47S_49E_50V_52G_53A_54M_55F_67L_, Q9UKT9 (peptide)
chain: FSCEVCGAMFTQKGNLLRHIKL
B3: 46F_47E_49E_50V_52G_53A_54M_55F_67L_, Q9UKT9 (peptide)
chain: FECEVCGAMFTQKGNLLRHIKL
B4: 46F_47V_49E_50V_52G_53A_54M_55F_67L_, Q9UKT9 (peptide)
chain: FVCEVCGAMFTQKGNLLRHIKL
B5: 46F_47F_49E_50V_52G_53A_54M_55F_67L_, Q9UKT9 (peptide)
chain: FFCEVCGAMFTQKGNLLRHIKL
B6: 46F_47Q_49E_50V_52G_53A_54M_55F_67L_, Q9UKT9 (peptide)
chain: FQCEVCGAMFTQKGNLLRHIKL
B7: 46F_47G_49E_50V_52G_53A_54M_55F_67L_, Q9UKT9 (peptide)
chain: FGCEVCGAMFTQKGNLLRHIKL
B8: 46F_47H_49E_50V_52G_53A_54M_55F_67L_, Q9UKT9 (peptide)
chain: FHCEVCGAMFTQKGNLLRHIKL
B9: 46F_47N_49E_50V_52G_53A_54M_55F_67L_, Q9UKT9 (peptide)
chain: FNCEVCGAMFTQKGNLLRHIKL
B10: 46F_47A_49E_50V_52G_53A_54M_55F_67L_, Q9UKT9 (peptide)
chain: FACEVCGAMFTQKGNLLRHIKL
B11: 46F_47D_49E_50V_52G_53A_54M_55F_67L_, Q9UKT9 (peptide)
chain: FDCEVCGAMFTQKGNLLRHIKL
B12: 46F_47K_49E_50V_52G_53A_54M_55F_67L_, Q9UKT9 (peptide)
chain: FKCEVCGAMFTQKGNLLRHIKL
B13: 46L_47D_49E_50I_52G_53F_54L_55C_67L_, Q9UKT9 (peptide)
chain: LDCEICGFLCTQKGNLLRHIKL
B14: 46F_47A_49P_50Q_52G_53A_54F_55F_67L_, Q9UKT9 (peptide)
chain: FACPQCGAFFTQKGNLLRHIKL
B15: 46F_47W_49N_50Q_52G_53A_54E_55F_67L_, Q9UKT9 (peptide)
chain: FWCNQCGAEFTQKGNLLRHIKL
B16: 46F_47G_49E_50I_52G_53R_54G_55F_67L_, Q9UKT9 (peptide)
chain: FGCEICGRGFTQKGNLLRHIKL
B17: 46L_47G_49E_50I_52G_53F_54C_55C_67L_, Q9UKT9 (peptide)
chain: LGCEICGFCCTQKGNLLRHIKL
B18: 46F_47K_49E_50V_52G_53A_54H_55F_67L_, Q9UKT9 (peptide)
chain: FKCEVCGAHFTQKGNLLRHIKL
B19: 46L_47N_49P_50I_52G_53F_54N_55C_67L_, Q9UKT9 (peptide)
chain: LNCPICGFNCTQKGNLLRHIKL
B20: 46F_47C_49E_50V_52G_53A_54M_55F_67L_, Q9UKT9 (peptide)
chain: FCCEVCGAMFTQKGNLLRHIKL
B21: 46F_47W_49E_50V_52G_53A_54M_55F_67L_, Q9UKT9 (peptide)
chain: FWCEVCGAMFTQKGNLLRHIKL
B22: 46F_47T_49E_50V_52G_53A_54M_55F_67L_, Q9UKT9 (peptide)
chain: FTCEVCGAMFTQKGNLLRHIKL
B23: 46F_47Q_49N_50I_52G_53A_54N_55F_67L_, Q9UKT9 (peptide)
chain: FQCNICGANFTQKGNLLRHIKL
B24: 46F_47Y_49N_50Q_52G_53R_54C_55F_67L_, Q9UKT9 (peptide)
chain: FYCNQCGRCFTQKGNLLRHIKL
B25: 46L_47T_49N_50Q_52G_53F_54K_55C_67L_, Q9UKT9 (peptide)
chain: LTCNQCGFKCTQKGNLLRHIKL
B26: 46F_47G_49P_50I_52G_53A_54I_55F_67L_, Q9UKT9 (peptide)
chain: FGCPICGAIFTQKGNLLRHIKL
B27: 46F_47T_49P_50I_52G_53R_54I_55F_67L_, Q9UKT9 (peptide)
chain: FTCPICGRIFTQKGNLLRHIKL
B28: 46F_47S_49P_50I_52G_53A_54I_55F_67L_, Q9UKT9 (peptide)
chain: FSCPICGAIFTQKGNLLRHIKL
B29: 46F_47V_49P_50I_52G_53A_54I_55F_67L_, Q9UKT9 (peptide)
chain: FVCPICGAIFTQKGNLLRHIKL
B30: 46F_47G_49P_50I_52G_53R_54I_55F_67L_, Q9UKT9 (peptide)
chain: FGCPICGRIFTQKGNLLRHIKL
B31: 46F_47K_49P_50I_52G_53A_54I_55F_67L_, Q9UKT9 (peptide)
chain: FKCPICGAIFTQKGNLLRHIKL
B32: 46F_47Y_49P_50I_52G_53A_54I_55F_67L_, Q9UKT9 (peptide)
chain: FYCPICGAIFTQKGNLLRHIKL
B33: 46F_47S_49P_50I_52G_53R_54I_55F_67L_, Q9UKT9 (peptide)
chain: FSCPICGRIFTQKGNLLRHIKL
B34: 46F_47Q_49P_50I_52G_53A_54I_55F_67L_, Q9UKT9 (peptide)
chain: FQCPICGAIFTQKGNLLRHIKL

Target: T1, CRBN, Q96SW2
Assay: log2 fold change of degron read counts, EGFP-low vs EGFP+ sorted cells (limma voom), compound-induced degradation; higher = more compound-induced degradation of the degron-EGFP fusion; degrons are variants of IKZF1/3 zinc finger 2; compound dose not given here
Conditions: Jurkat, 18 h
[1] = compound: compound 19 (5-tert-butyl-thalidomide)
[2] = compound: compound 22 (5-morpholino-thalidomide)
[3] = compound: compound 33 (diphenyl IMiD analogue)
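Note: pooled lentiviral library of zinc finger degron-EGFP fusions in mCherry-positive Jurkat cells, FACS-sorted after compound exposure, with degron abundance counted by next-generation sequencing.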

Sequence | log2 fold change of degron read counts [1] | log2 fold change of degron read counts [2] | log2 fold change of degron read counts [3] | log2 fold change of degron read counts (compound: thalidomide)
B1 | 3.32 | 3.43 | 2.43 | 0.383
B2 | 2.43 | 1.36 | 1.15 | 0.408
B3 | -1.4 | -1.93 | 0.328 | 1.08
B4 | -0.335 | 1.3 | 1.8 | 2.05
B5 | 3.14 | 3.15 | 2 | 0.314
B6 | -0.365 | 2.11 | 2.44 | 3.52
B7 | 3.32 | 2.09 | 1.16 | -0.148
B8 | 1.44 | 1.27 | 0.505 | -0.808
B9 | 0.96 | -0.745 | -0.544 | -0.743
B10 | 3.25 | 1.34 | 0.261 | -0.323
B11 | -0.122 | -0.858 | 0.0809 | 0.0891
B12 | -1.98 | -3.85 | -3.74 | -1.96
B13 | -0.807 | -1.38 | -0.989 | -0.479
B14 | -0.715 | -2.49 | -1.05 | -1.87
B15 | -1.48 | -2.56 | -2.24 | -2.85
B16 | -1.02 | -2.46 | -2.04 | -2.19
B17 | -0.15 | -0.36 | -0.974 | -0.994

Sequence | log2 fold change of degron read counts [1] | log2 fold change of degron read counts [2] | log2 fold change of degron read counts [3] | log2 fold change of degron read counts (compound: thalidomide)
B18 | -2.01 | -3.17 | -2.55 | -1.68
B19 | 0.0324 | -0.534 | -0.051 | 0.589
B20 | 1.54 | 1.34 | 1.7 | 0.852
B21 | 3.14 | 3.46 | 2.23 | 0.316
B22 | -0.151 | 0.976 | 1.67 | 1.62
B23 | -0.813 | 0.399 | 1.05 | 3.08
B24 | -1.93 | -2.09 | -1.97 | -2.28
B25 | -2.23 | -1.85 | -2.34 | -1.79
B26 | 3.81 | 2.51 | 2.55 | 0.986
B27 | -1.75 | -0.494 | 0.959 | 1.17
B28 | 1.58 | 1.34 | 2.26 | 0.935
B29 | -0.598 | 0.358 | 1.51 | 1.69
B30 | 3.47 | 1.77 | 0.585 | -0.161
B31 | -2.31 | -3.23 | -3.09 | -1.63
B32 | 2.75 | 2.82 | 1.86 | 0.386
B33 | -0.412 | -0.447 | 1.06 | 0.174
B34 | -0.241 | 3.26 | 2.84 | 3.79
